An excerpt weighted towards active compounds, which were near 9.4% of everything screened.
Rab9 promoter act = activators of Rab9 promoter; Huh7 Rab9 promoter-luciferase reporter, luminescence, 24 h; 320,000 compounds, 2.8% hits; Potency, µM (top dose mostly 9.22 µM), for the others: top-dose activation, negative = inhibition, most hits filed as activators; also: % of control where 0% means no effect; nearly all actives have a fitted effect of over 60% in size
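Quantitative HTS format; Huh7 Rab9-luciferase reporter cells (1500/well) receive compound 2 h post-plating, incubate 24 h at 37 °C, then get luciferase reagent for 10 min before luminescence reading.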
FLuc counter = counter-screen for miR-21 project: firefly luciferase inhibitors or activators; P08659; purified FLuc, Km substrates, luminescence inhibition; 360,000 compounds, 6.9% hits; Potency, µM (titrated, usually from 57.5 µM), for the others: top-dose activity change, negative = inhibition, usual class: inhibitors;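 also: plate controls were vehicle for no effect and reference inhibitor for full effect; nearly all actives have a fitted effect of over 55% in size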
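Biochemical qHTS of compounds, final roughly 60 µM downward over six points, against 10 nM purified firefly luciferase using Km concentrations of substrates (10 uM D-luciferin, 10 uM ATP) in Tris acetate pH 7.5 buffer; luminescence output.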
NPC1 prom act = activators of NPC1 promoter. 320,000 compounds, 2.4% hits. Huh7 NPC1 promoter luciferase reporter, 24 h. Potency, µM (top dose mostly 9.22 µM), inactives show at the top dose activation, usual class: activators; also: % of control where 0% means no effect; nearly all actives have a fitted effect of over 60% in size
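Quantitative HTS used a cell-based reporter: Huh7 cells stably bearing the NPC1 promoter upstream of luciferase were treated with compounds for 24 h, and promoter activation was read as luminescence.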
ELG1 repair inh = blocks ELG1-dependent DNA repair in HEK293T cells. HEK293T ELG1-luciferase reporter, luminescence, 16 h; DNA damage induced by 5-fluorouridine. Potency, µM (top dose mostly 46.1 µM), for inactives: at the highest dose activity change, negative = inhibition, hits mostly inhibitors. 330,000 compounds, 2.3% hits. AID 504467; also: % is scaled to controls: 0 for no effect and ±100 for the full control effect; nearly all actives have a fitted effect of over 55% in size
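5-Fluorouridine DNA damage + compound/DMSO, 2,000 cells/well, 16 h, 37 °C/5% CO2. ONE-Glo, 30 min RT, luminescence. Readout = decrease in reporter signal.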
ELG1 genotox = inducers of genotoxicity in HEK293T ELG1-luciferase cells | 330,000 compounds, 1.3% hits | AID 504466 | Potency, µM (top dose mostly 46 µM), without a hit: top-dose activity change, positive = activation, hits mostly activators | HEK293T ELG1-luciferase reporter, luminescence, 16 h; also: % of control where 0% means no effect; nearly all actives have a fitted effect of over 60% in size
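Step 1: seed 2,000 HEK293T ELG1-luciferase cells per well. Step 2: add compound or DMSO, incubate 16 hr at 37 °C. Step 3: ONE-Glo, 30 min at room temperature, read luminescence.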
SMN2 splice enh = increases expression of the SMN2 splice variant; HEK293 SMN2-luciferase splicing reporter, luminescence, 30-36 h; Potency, µM (series often up to 46.1 µM), for the others: at the top dose activity change, positive = activation, actives largely listed as activators; 210,000 compounds, 2.8% hits; AID 1458; also: % of control where 0% means no effect; nearly all actives have a fitted effect of over 55% in size
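HEK293 cells carry an SMN2 […]–luciferase reporter in which exon 7 inclusion puts luciferase in frame. Cells were plated 10-12 h before compound addition, then incubated 30-36 h at 37C. ONE-Glo luminescence was read; sodium butyrate at 4.5 mM final served as control.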
ELG1 FLuc counter = luciferase inhibition in cell-free luciferin readout for ELG1 hits. shares compounds with ELG1 repair inh. cell-free firefly luciferase luminescence counter-screen, ViewLux. Potency, µM (series often up to 46.1 µM), for the others: at the top dose activity change, negative = inhibition, hits mostly inhibitors. 350 compounds, 3% hits; also: % is scaled to controls: 0 for no effect and ±100 for the full control effect
ELG1 Luc conf = confirmation of human ELG1-dependent DNA repair inhibitors. shares compounds with ELG1 repair inh. HEK293T ELG1-luciferase levels, luminescence; cells co-treated with 5-fluorouridine. Potency, µM (titrated, usually from 46.1 µM), without a hit: at the top dose activity change, negative = inhibition, actives largely listed as inhibitors. 670 compounds, 68% hits. AID 624248; also: % is scaled to controls: 0 for no effect and ±100 for the full control effect; nearly all actives have a fitted effect of over 55% in size
Target sequence (Q96QE3 whole entry, looked up): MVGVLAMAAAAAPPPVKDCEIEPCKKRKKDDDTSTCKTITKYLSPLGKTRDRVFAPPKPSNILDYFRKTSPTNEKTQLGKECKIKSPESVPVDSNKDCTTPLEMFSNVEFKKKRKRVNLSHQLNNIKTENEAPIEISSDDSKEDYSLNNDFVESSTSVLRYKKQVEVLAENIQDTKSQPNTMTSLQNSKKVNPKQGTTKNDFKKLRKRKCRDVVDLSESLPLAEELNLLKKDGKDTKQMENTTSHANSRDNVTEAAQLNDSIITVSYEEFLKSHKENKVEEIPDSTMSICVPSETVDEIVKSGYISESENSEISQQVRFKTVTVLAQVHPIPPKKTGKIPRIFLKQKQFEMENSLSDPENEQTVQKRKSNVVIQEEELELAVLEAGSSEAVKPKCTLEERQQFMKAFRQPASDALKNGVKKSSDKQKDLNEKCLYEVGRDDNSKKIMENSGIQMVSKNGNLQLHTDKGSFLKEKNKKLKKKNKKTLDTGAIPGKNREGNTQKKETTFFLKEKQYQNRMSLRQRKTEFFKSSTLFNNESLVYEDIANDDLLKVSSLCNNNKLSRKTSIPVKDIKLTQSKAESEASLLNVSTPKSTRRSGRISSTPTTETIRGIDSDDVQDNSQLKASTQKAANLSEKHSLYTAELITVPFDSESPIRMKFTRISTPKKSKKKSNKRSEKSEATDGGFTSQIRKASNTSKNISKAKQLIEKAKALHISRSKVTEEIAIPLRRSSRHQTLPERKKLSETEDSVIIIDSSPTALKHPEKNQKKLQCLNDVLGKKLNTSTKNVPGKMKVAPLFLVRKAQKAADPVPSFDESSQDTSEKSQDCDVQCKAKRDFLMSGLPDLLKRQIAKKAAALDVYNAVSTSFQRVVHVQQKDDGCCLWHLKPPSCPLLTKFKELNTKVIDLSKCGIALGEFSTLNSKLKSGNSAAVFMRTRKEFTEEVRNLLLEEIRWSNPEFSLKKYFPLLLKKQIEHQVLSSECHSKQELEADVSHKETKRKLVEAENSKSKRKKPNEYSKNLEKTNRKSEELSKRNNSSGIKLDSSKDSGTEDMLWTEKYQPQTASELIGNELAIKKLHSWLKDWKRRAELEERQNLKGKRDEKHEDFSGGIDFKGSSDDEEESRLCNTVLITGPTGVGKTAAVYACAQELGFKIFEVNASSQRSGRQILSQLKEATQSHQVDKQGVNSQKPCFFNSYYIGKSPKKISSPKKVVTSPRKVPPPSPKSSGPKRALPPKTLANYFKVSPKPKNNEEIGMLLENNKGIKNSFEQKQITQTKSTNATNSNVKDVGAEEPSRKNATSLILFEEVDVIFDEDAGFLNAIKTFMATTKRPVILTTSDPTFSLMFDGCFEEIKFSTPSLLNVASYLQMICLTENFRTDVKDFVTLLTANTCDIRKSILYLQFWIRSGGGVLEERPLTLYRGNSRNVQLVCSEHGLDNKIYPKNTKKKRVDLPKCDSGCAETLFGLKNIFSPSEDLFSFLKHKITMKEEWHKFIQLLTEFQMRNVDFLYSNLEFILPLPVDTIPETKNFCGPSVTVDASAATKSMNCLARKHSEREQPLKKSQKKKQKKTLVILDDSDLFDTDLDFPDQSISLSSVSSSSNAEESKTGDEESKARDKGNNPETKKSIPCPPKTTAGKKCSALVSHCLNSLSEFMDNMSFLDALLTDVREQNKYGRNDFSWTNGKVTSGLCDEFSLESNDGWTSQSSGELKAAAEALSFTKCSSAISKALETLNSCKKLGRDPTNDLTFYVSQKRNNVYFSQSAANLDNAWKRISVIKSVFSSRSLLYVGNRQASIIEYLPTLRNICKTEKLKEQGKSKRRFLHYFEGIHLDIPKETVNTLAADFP
ELG1-Luc MMS = confirmation of human ELG1 repair inhibitors, MMS stimulated; shares compounds with ELG1 repair inh; 670 compounds, 53% hits; HEK293T luciferase-tagged ELG1 level, MMS stimulated; Potency, µM (highest dose often 46.1 µM), without a hit: at the highest dose activity change, negative = inhibition, hits mostly inhibitors; also: % is scaled to controls: 0 for no effect and ±100 for the full control effect; nearly all actives have a fitted effect of over 60% in size
ELG1 5-FU = confirmation of ELG1 repair inhibitors: viability with 5FU; shares compounds with ELG1 repair inh; cell viability with 5-FU, ELG1-dependent repair; Potency, µM (titrated, usually from 46.1 µM), inactives show top-dose activity change, negative = viability loss, hits mostly cytotoxic; 670 tested, under 10 active; AID 624250;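 also: ELG1-luc HEK293T cells cotreated with 5-fluorouridine at 10 µM final; viability measured 16 h after compound addition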
ELG1 MMS cell = confirmation of ELG1 repair inhibitors: viability with MMS. shares compounds with ELG1 repair inh. Cell viability with MMS, ELG1-dependent DNA repair. Potency, µM (doses to about 46.1 µM), for the others: at the highest dose activity change, negative = viability loss, usual class: cytotoxic. 670 compounds, 33% hits;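 also: ELG1-luc HEK293T cells co-treated with 10 µM MMS; viability read 16 h after compound addition; % is scaled to controls: 0 for no effect and ±100 for the full control effect; nearly all actives have a fitted effect of over 60% in size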
Cell viab unstim = affects unstimulated cell viability, ELG1 hit counter-screen. Potency, µM (highest dose often 45.9 µM), for the others: at the highest dose activity change, negative = loss of viability, hits mostly cytotoxic. shares compounds with ELG1 repair inh. 900 compounds, 8% hits. cell viability counter-screen, unstimulated, luminescence. AID 624252;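 also: compound exposure lasted 16 hours before reading; % is scaled to controls: 0 for no effect and ±100 for the full control effect; nearly all actives have a fitted effect of over 55% in size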
FLuc enzyme = counter-screen for ELG1 repair inhibitors: firefly luciferase inhibition | shares compounds with ELG1 repair inh | Potency, µM (titrated, usually from 57.5 µM), inactives show at the highest dose activity, negative = inhibition, most hits filed as inhibitors | AID 624253 | purified firefly luciferase, luminescence counter-screen | 350 compounds, 10% hits; also: % is scaled to controls: 0 for no effect and ±100 for the full control effect
An asterisk follows results filed as active; u = inconclusive; x = no result given. Calls follow the shape of the dose curve; as a rule, active = well fitted curve in the direction sought with a large enough effect; inconclusive = small, poorly fitted or top-dose-only effect, or another doubt; inactive = no such curve, though single readings can be large; an effect the other way counts as inactive or inconclusive. Potency is read from the fitted curve at half-maximal effect.

SMILES	Rab9 promoter act	FLuc counter	NPC1 prom act	ELG1 repair inh	ELG1 genotox	SMN2 splice enh	ELG1 Luc conf	ELG1-Luc MMS	ELG1 5-FU	ELG1 MMS cell	Cell viab unstim	others
CCCCn1c(=O)n(-c2cc(OC)ccc2OC)c(=O)c2c3c(sc21)CN(C(C)=O)CC3	x	1%	x	x	x	28%	x	x	x	x	x
CC1CCN(C(=O)CSc2nc3ccccc3nc2Cc2ccccc2)CC1	x	-4%	x	x	x	x	x	x	x	x	x
O=C(c1ccc(Cl)c(S(=O)(=O)N2CCOCC2)c1)N1CCN(c2ccccc2)CC1	-5%	0%	-2%	0.082µM*	-7%	x	u	-2%	-7%	-17%	u	ELG1 FLuc counter=48%;FLuc enzyme=-7%
CCOC(=O)N1CCN(C(=O)c2cnn3c(C(F)F)cc(-c4ccc(C)cc4)nc23)CC1	-7%	5%	-6%	3.7µM*	-18%	9%	3.5µM*	5%	u	-8%	u
Cc1ccc(C(=O)Cn2c3c(sc2=N)CCCC3)cc1	x	x	x	x	x	0.5µM*	x	x	x	x	u	ELG1 FLuc counter=-2%;FLuc enzyme=0.092µM*
COc1ccc(-c2cc3cc(F)ccc3cn2)cc1	x	x	x	u	u	x	x	x	x	x	-6%
O=C(CSc1ccc2c(c1)OCCO2)Nc1ccc2c(c1)OCO2	0%	u	-1%	u	0%	-7%	x	x	x	x	x
CN(CCCC(=O)Nc1ccncc1)S(=O)(=O)c1ccc(Cl)cc1	-21%	1%	-8%	2.3µM*	-25%	-35%	-17%	7.9µM*	-7%	7.9µM*	u	ELG1 FLuc counter=18%;FLuc enzyme=-6%
CCOc1cc(S(=O)(=O)NCc2ccncc2)ccc1Cl	-33%	0%	-33%	u	3%	-38%	u	0.56µM*	-8%	0.71µM*	-4%	ELG1 FLuc counter=-1%;FLuc enzyme=0%
O=C(C1=C[C@H](c2ccc3c(c2)OCO3)C[C@H](OCCCCO)O1)N1CCN(Cc2ccccc2)CC1	-1%	-1%	1%	8%	0%	x	-35%	u	-1%	u	-6%	ELG1 FLuc counter=-4%;FLuc enzyme=-6%
CCN1CCN(c2ccc(Nc3ccnc4ccccc34)cc2)CC1	-2%	4%	2%	4.6µM*	-10%	x	u	18µM*	-8%	u	-13%
CCc1ccc2oc(C(=O)N(Cc3ccc(N(C)C)cc3)Cc3ccco3)c(C)c2c1	x	-14%	x	x	x	-11%	x	x	x	x	x
Cc1cc(N2CCOCC2)nc2ccc(NC(=S)N3CCN(c4ccccc4)CC3)cc12	2%	4%	-5%	13%	5%	-45%	x	x	x	x	x
CCOc1ccc(CN2C(=O)C(=O)c3cccc(C)c32)cc1OC	x	2%	x	x	x	11%	x	x	x	x	x
Cc1ccc(S(=O)(=O)Nc2cc3c4c(c2)CCN4C(=O)CC3)cc1	3%	-1%	-8%	u	10µM*	x	x	x	x	x	0%	ELG1 FLuc counter=34%;FLuc enzyme=2%
CC(=C/c1ccccc1)/C=N/n1c(-c2ccncc2)n[nH]c1=S	2%	-3%	16%	2.3µM*	-20%	-5%	2.8µM*	u	-2%	2%	-4%
CC(=O)c1ccc(-n2c(C)c(C(C)=O)c3cc(O)ccc32)cc1	-2%	0%	15%	2.1µM*	-11%	x	u	-1%	0%	1%	4%
CC(=O)N1SC(N)=NC1c1ccccc1 (centres undefined)	-9%	11%	-3%	-6%	-1%	10%	x	x	x	x	x

High-throughput results: PubChem, National Center for Advancing Translational Sciences (NCATS)
